Data on 4 molecules can be found in PubChem BioAssay.

The structures appear in SMILES notation. Calls of active or inactive are those of the source. Unless noted, how the calls were made is not given here.

Experiment [1] has as its system Wnt5a (protein binding on small-molecule microarray). As to the kind of experiment: Wnt5a binders on small-molecule microarray, primary screen, biophysical, 635/667 nm fluorescence (AID 1142).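 Further: fluorescence read at 667 nm with signal to noise per printed feature.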 Conditions: 635 nm fluorescence, higher = more signal.
The nature of experiment [2]: cell viability in Huh7 cells, primary screen, cytotoxicity control for HCV replication inhibitor project, CellTiter-Glo luminescence, basal, 48 h (AID 1143).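 Further: Huh7 hepatoma cells carrying a hepatitis C replication reporter with no stimulus; test concentration not given here.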 The following applies: Huh7 HCV replicon, higher = more signal, called active from +8 up or from −8 down. In general terms: In ATP-based viability assays light output follows the ATP content of the culture.
Experiment [3] can be described thus: P. aeruginosa biofilm formation inhibitors, primary screen, PAO1 strain, BacTiter-Glo luminescence, LB-PBS (AID 1144). Conditions: 12 h, higher = more signal.
The nature of experiment [4]: CREB reporter modulators without forskolin, primary screen, cell-based, PC12, CRE-LacZ reporter, unstimulated (AID 1145). The following applies: no forskolin, luminescence, 4.5 h, higher = more signal, called active from +8 up or from −8 down.
The nature of experiment [5]: CREB reporter modulators under forskolin, primary screen, cell-based, PC12, CRE-LacZ reporter, forskolin-stimulated (AID 1146).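 Further: PC12 cells with 6xCRE LacZ reporter stimulated by forskolin 10 µM; beta-galactosidase reporter signal reflecting CREB driven transcription.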 Conditions: luminescence, 4.5 h, higher = more signal, called active from +8 up or from −8 down.
For experiment [6], the target named is Streptavidin (Streptomyces avidinii) (UniProt P22629). As to the kind of experiment: streptavidin binders on small-molecule microarray, primary screen, artefact control for SMM compound annotation, biophysical, 635/667 nm fluorescence (AID 1147).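 Further: signal reflects streptavidin binding to arrayed compounds as a control protein.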 Conditions: streptavidin binding, higher = more signal.
Streptavidin (Streptomyces avidinii), sequence (P22629 whole entry, looked up): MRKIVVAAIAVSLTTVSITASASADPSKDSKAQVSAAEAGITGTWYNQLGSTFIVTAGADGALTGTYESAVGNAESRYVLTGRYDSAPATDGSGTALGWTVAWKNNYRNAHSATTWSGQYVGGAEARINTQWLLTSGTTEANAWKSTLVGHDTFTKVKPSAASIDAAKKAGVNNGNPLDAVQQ
Experiment [7] can be described thus: small-molecule binders of probe aInhba, primary screen, biochemical, small-molecule microarray, 635/667 nm fluorescence (AID 1148).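 Further: score merges 667nm spot fluorescence with signal-to-noise for antibody binding to printed compounds.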 The following applies: higher = more signal.
Experiment [8] deals with Torsin-1A (Homo sapiens) (UniProt O14656). As to the kind of experiment: torsin A binders from cell lysate, primary screen, small-molecule microarray, wild-type, 635/667 nm (AID 1149). Conditions: COS7 hTOR1A-WT lysate, 635 nm fluorescence, higher = more signal.
Torsin-1A (Homo sapiens), sequence (O14656 whole entry, looked up): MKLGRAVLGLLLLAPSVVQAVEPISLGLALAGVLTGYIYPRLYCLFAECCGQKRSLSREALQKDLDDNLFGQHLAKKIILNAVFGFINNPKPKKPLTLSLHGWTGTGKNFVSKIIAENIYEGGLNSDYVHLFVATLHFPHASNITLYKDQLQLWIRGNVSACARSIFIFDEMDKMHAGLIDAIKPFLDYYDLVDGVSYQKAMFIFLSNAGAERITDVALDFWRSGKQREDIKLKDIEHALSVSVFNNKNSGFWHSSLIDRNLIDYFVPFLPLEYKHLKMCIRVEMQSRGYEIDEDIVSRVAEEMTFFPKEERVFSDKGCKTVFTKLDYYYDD
For experiment [9] the target is unchanged. As to the kind of experiment: small-molecule binders of mutant TOR1A in lysate, primary screen, cell lysate, small-molecule microarray, COS7 lysate, 635/667 nm fluorescence (AID 1150).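 Further: score pools 667 nm emission and signal to noise measuring lysate protein binding.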 Conditions: COS7 hTOR1A mutant lysate, 635 nm fluorescence, higher = more signal.
The subject of experiment [10] is Sonic hedgehog protein (Shh). As to the kind of experiment: small-molecule binders of Shh protein, primary screen, biochemical, small-molecule microarray, 635/667 nm fluorescence (AID 1151).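 Further: Shh protein binding to compounds spotted on small-molecule microarray slides; score combines spot fluorescence intensity with signal-to-noise across triplicate slides.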 The following applies: small-molecule microarray binding, 635 nm fluorescence; higher = more signal.
The nature of experiment [11]: E. coli DRC41 culture turbidity changes, primary screen, E. coli filamentation inducer project, strain DRC41, OD650, 48 h (AID 1152).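 Further: E. coli MC1000 strain DRC41 lacking acrAB efflux pump and sulA.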 The following applies: E. coli DRC41 (acrAB sulA), higher = more signal, called active from +8 up or from −8 down.
Experiment [12] is described as follows: small-molecule binders of probe aLefty1, primary screen, biochemical, small-molecule microarray, 635/667 nm fluorescence (AID 1153).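 Further: score merges spot fluorescence with signal-to-noise ratio from the scanned slide images.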 The following applies: higher = more signal.
The nature of experiment [13]: PSAC antagonists in infected red cells, primary screen, cell-based, P. falciparum Indochina, OD700, 1 h (AID 1154). The following applies: P. falciparum Indochina infected RBC osmotic lysis, higher = more signal, called active from +8 up or from −8 down.
The nature of experiment [14]: PSAC antagonists in infected red cells, primary screen, cell-based, P. falciparum Indochina, OD700, 2 h (AID 1155).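 Further: lysis reports solute entry through the parasite surface anion channel PSAC; channel blockers reduce lysis of infected cells.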 The following applies: P. falciparum Indochina infected erythrocytes, osmotic lysis OD700; higher = more signal, called active from +8 up or from −8 down.
Experiment [15] is described as follows: osmotic lysis modulators in infected erythrocytes, primary screen, PSAC antagonist project, cell-based, P. falciparum Indochina, OD700, 3 h (AID 1156). The following applies: higher = more signal, called active from +8 up or from −8 down.
Experiment [16] can be described thus: PSAC antagonists in infected red cells, primary screen, cell-based, P. falciparum Indochina, OD700, 18 h (AID 1157). The following applies: P. falciparum Indochina infected erythrocytes, osmotic lysis OD700, 18 h; higher = more signal, called active from +8 up or from −8 down.
A short description of experiment [17]: modulators of S6 phosphorylation in cells, primary screen, cell-based, A549, cytoblot, luminescence, serum-stimulated (AID 1158).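 Further: serum-stimulated A549 lung adenocarcinoma cells; signal is phosphorylated S6 detected by cytoblot immunostaining with HRP secondary.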 Conditions: A549 phospho-S6 cytoblot, 5 h, higher = more signal.
For experiment [18], the target named is NADPH oxidase 2 (Homo sapiens) (UniProt P04839). As to the kind of experiment: NOX2-dependent H2O2 signal modulators, primary screen, NOX inhibitor project, cell-based, HEK293-NOX2, PMA-stimulated, Amplex Red fluorescence (AID 1159). Further: test concentration not given here. Conditions: 45 min, higher = more signal, called active from +8 up or from −8 down.
NADPH oxidase 2 (Homo sapiens), sequence (P04839 whole entry, looked up): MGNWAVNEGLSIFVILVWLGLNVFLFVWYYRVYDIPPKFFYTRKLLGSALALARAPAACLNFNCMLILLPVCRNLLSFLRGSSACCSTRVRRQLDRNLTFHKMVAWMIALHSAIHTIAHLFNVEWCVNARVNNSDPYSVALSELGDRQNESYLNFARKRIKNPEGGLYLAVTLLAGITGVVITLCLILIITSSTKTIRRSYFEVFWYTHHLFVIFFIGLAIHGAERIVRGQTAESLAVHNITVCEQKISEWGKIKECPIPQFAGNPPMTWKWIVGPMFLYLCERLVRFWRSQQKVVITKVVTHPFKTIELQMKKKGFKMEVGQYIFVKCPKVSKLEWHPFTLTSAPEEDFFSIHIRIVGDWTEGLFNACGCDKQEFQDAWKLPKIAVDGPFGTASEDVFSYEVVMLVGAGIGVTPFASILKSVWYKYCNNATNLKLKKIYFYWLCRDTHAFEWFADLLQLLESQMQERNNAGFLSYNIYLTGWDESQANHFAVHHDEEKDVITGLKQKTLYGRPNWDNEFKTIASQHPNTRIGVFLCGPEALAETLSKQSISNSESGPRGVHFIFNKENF
For experiment [19], the target named is NADPH oxidase 4 (Homo sapiens) (UniProt Q9NPH5). As to the kind of experiment: NOX4-dependent H2O2 signal modulators, primary screen, NOX inhibitor project, cell-based, HEK293-NOX4, tetracycline-induced, Amplex Red fluorescence (AID 1160). The following applies: 45 min, higher = more signal, called active from +8 up or from −8 down.
NADPH oxidase 4 (Homo sapiens), sequence (Q9NPH5 whole entry, looked up): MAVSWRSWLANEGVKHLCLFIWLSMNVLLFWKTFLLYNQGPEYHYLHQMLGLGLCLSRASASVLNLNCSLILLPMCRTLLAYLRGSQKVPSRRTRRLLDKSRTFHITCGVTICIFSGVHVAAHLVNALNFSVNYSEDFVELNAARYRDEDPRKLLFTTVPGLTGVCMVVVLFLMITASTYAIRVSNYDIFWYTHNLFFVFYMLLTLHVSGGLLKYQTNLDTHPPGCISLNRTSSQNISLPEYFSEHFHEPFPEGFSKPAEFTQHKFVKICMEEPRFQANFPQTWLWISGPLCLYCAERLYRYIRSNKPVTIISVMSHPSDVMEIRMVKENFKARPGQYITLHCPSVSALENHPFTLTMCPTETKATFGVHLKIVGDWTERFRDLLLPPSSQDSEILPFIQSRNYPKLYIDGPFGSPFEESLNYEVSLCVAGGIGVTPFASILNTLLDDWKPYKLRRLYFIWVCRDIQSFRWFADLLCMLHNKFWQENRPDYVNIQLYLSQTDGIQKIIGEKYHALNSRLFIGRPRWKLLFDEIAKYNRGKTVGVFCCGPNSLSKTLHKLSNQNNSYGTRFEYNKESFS
Experiment [20] concerns the target NADPH oxidase 5 (Homo sapiens) (UniProt Q96PH1). As to the kind of experiment: NOX5-dependent H2O2 signal modulators, primary screen, NOX inhibitor project, cell-based, HEK293-NOX5, Amplex Red fluorescence (AID 1161). Conditions: HEK293-NOX5, ionomycin, 45 min, higher = more signal.

NADPH oxidase 5 (Homo sapiens), sequence (Q96PH1 whole entry, looked up): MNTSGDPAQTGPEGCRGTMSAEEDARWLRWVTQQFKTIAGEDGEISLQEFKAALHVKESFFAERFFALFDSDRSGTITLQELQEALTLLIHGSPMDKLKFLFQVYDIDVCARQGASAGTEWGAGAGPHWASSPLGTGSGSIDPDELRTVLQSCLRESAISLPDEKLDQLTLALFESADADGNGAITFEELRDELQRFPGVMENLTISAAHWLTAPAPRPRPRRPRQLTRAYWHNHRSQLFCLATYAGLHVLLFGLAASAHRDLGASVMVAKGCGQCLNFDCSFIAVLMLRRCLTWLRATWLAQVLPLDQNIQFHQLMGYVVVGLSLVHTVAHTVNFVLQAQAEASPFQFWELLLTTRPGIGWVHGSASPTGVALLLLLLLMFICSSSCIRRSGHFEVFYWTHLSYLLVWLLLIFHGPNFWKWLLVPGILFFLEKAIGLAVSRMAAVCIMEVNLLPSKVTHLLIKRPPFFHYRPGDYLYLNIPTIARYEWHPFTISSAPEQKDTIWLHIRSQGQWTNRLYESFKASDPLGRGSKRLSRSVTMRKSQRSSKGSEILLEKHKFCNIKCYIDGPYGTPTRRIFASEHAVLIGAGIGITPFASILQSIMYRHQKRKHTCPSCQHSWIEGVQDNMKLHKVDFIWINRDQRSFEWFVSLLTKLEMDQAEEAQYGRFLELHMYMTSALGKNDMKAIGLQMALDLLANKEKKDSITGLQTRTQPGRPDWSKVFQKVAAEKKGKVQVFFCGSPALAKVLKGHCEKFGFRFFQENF

Take `COC(=O)c1c2oc(c1C(=O)OC)C(=O)N1CCC[C@H]1Cn1nncc1CN(Cc1ccccc1)C(=O)N[C@H](CO)CC2`: the composite z-score in experiment [1] is 0.533; in experiment [6], 0.0789; in experiment [7] it was -0.0448; in experiment [8] it was -0.14; in experiment [9], -0.0715; in experiment [10], 0.658. For the same molecule, in experiment [12], the composite z-score turned out to be 0.0429. The z-score in [2] is 0.246 (inactive); in [3] it was -0.294 (inactive); in experiment [4], 0.251 (inactive); in experiment [5], -0.147 (inactive); in [11] it was 1.53 (inactive); in [13], 0.834 (inactive). For the same molecule, the z-score was 0.609 (inactive) in [14]; -0.418 (inactive) in experiment [15]; 0.924 (inactive) in experiment [16]; 0.429 in [17]; -0.521 (inactive) in experiment [18]; 0.556 (inactive) in [19]. Moreover, the z-score in experiment [20] turned out to be 1.19.

With `O=C(O)[C@H]1C[C@H]2C(=O)N[C@@H](Cc3ccccc3)C(=O)N2[C@H]1c1cccc(OCCO)c1`, the composite z-score in experiment [1] was determined as 0.223; in experiment [6] it was 0.105; in [7], 0.0663; in experiment [8] it was 1.42; in [9] it was 1.71; in experiment [10], 1.9. The molecule also returned a composite z-score in experiment [12] of 0.121. For the same molecule, the z-score was -0.6 (inactive) in experiment [2]; 0.28 (inactive) in [3]; 1.23 (inactive) in [4]; -0.178 (inactive) in experiment [5]; 0.262 (inactive) in experiment [11]; 4.38 (inactive) in experiment [13]. Besides, the z-score was 0.547 (inactive) in experiment [14]; -2.49 (inactive) in [15]; 0.204 (inactive) in experiment [16]; 0.146 in experiment [17]; -3.4 (inactive) in experiment [18]; -4.87 (inactive) in [19]. The same molecule had a z-score in experiment [20] of -2.33.

`COc1ccc([Si](C)(C)[C@H]2[C@H](CCO)O[C@@]3(C(=O)N(Cc4ccccc4)c4ccc(N5CCOC5=O)cc43)[C@@H]2C)cc1`: the composite z-score was 0.0771 in [1]; 1 in experiment [6]; 0.0756 in experiment [7]; -0.112 in experiment [8]; -0.12 in experiment [9]; 1.16 in experiment [10]. The composite z-score in experiment [12] was -0.0025. Also, the z-score in experiment [2] is -4.87 (inactive); in [3], -0.521 (inactive); in [4] it was 2.11 (inactive); in [5] it was -0.726 (inactive); in experiment [11], -0.261 (inactive); in experiment [13], 5.86 (inactive). The z-score in experiment [14] is 1.9 (inactive); in experiment [15] it was -0.307 (inactive); in experiment [16], 0.913 (inactive); in experiment [17], 0.577; in [18], -1.36 (inactive); in experiment [19], 1.71 (inactive). In experiment [20], this molecule yielded a z-score of 2.27.

As for `C[C@]1(C(=O)O)c2ccccc2C(=O)N(Cc2ccc(OC(F)(F)F)cc2)[C@H]1c1ccc(CO)cc1`, the composite z-score is 0.386 in experiment [1]; -0.129 in [6]; 0.053 in experiment [7]; 0.45 in experiment [8]; 0.522 in [9]; -0.261 in [10]. For the same molecule, the composite z-score in experiment [12] was determined as 0.227. Besides, the z-score in [2] was -0.17 (inactive); in experiment [3] it was -0.526 (inactive); in [4] it was 0.118 (inactive); in [5] it was -0.48 (inactive); in [11] it was 0.026 (inactive); in experiment [13], 3.93 (inactive). Also, the z-score in experiment [14] is 0.789 (inactive); in experiment [15], 0.503 (inactive); in [16], 0.18 (inactive); in experiment [17], -0.115; in experiment [18], 0.948 (inactive); in experiment [19] it was 0.41 (inactive). The same molecule gave a z-score in experiment [20] of -0.52.
